This is part of a sample that, as a whole, favours compounds with a hit. Of some 79,000 tested, about 15% had one in any assay. Calls of active or inactive are those of the source. Cut-off read from the data, not from the text of the source: active = growth inhibition above about 70%; inactive = the rest.
Key:
[1] = NCI Yeast Anticancer Drug Screen. Data for the rad50 strain (AID 155);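 note: 0% = growth of vehicle-only cultures of the same strain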; conditions: S. cerevisiae rad50 strain growth inhibition; at 50.0 µM; active compounds read high
Outline: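 Inhibition values express reduced yeast growth in compound-treated cultures relative to vehicle-treated controls.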

[2] = NCI Yeast Anticancer Drug Screen. Data for the mec2-1 strain (AID 157); conditions: S. cerevisiae mec2-1 strain, at 50.0 µM, active compounds read high
Outline: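 Each compound was tested on mec2-1 yeast, a strain altered in DNA damage repair or cell cycle control. Growth inhibition is reported relative to vehicle.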

[3] = NCI Yeast Anticancer Drug Screen. Data for the sgs1 mgt1 strain (AID 161);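 note: 0% = growth of cultures given vehicle only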; conditions: S. cerevisiae sgs1 mgt1 strain, at 50.0 µM, active compounds read high
Outline: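 Test agents were incubated with a DNA-repair-mutant yeast strain. Growth was then read and compared against vehicle-treated controls.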

[4] = NCI Yeast Anticancer Drug Screen. Data for the cln2 rad14 strain (AID 165);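 note: 0% = growth equal to vehicle treated cultures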; conditions: S. cerevisiae cln2 rad14 strain, at 50.0 µM, active compounds read high
Outline: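 Test compounds were added to cln2 rad14 yeast cultures; inhibition of growth was then determined by comparison with vehicle treatment.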

[5] = NCI Yeast Anticancer Drug Screen. Data for the bub3 strain (AID 167); conditions: S. cerevisiae bub3 mutant strain, at 50.0 µM, active compounds read high
Outline: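 Steps: expose the mutant yeast strain to compound; grow alongside vehicle-treated cultures; measure growth; express inhibition against the vehicle cultures.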

[6] = NCI Yeast Anticancer Drug Screen. Data for the mlh1 rad18 strain (AID 175); conditions: S. cerevisiae mlh1 rad18 strain growth inhibition; at 50.0 µM; active compounds read high
Outline: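 Inhibition values reflect reduced growth of mutant yeast versus vehicle-treated controls following compound exposure; the mutations affect DNA damage repair.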

Measured: growth inhibition

C=CCNC(=O)/C=C/C
inactive: [1] 1.95% | [2] 0.65% | [3] -2.1% | [4] 1.8% | [5] 9.75% | [6] -4.35%

CCN1CCCC(Cl)C1 (stereo unspecified)
inactive: [1] 12.8% | [2] -41% | [3] 14.7% | [4] -0.5% | [5] -12.4% | [6] 5.95%

Nc1ccccc1CO
inactive: [1] 3% | [2] 2.4% | [3] 2.25% | [4] -0.05% | [5] -4.65% | [6] 7.1%

CN1CCS(=O)(=O)C2CCCCC2C1=O (stereo unspecified)
inactive: [1] 1.25% | [2] -13.4% | [3] 4.85% | [4] 11.8% | [5] 10.5% | [6] 1.1%

CCCCC(=O)c1ccc2ccccc2c1O
inactive: [1] 6.9% | [2] -6.35% | [3] 3.9% | [4] -18% | [5] -6.3% | [6] 6.8%

CCCCCN(C=O)c1ccccc1
inactive: [1] -4.25% | [2] -13.7% | [3] -19.9% | [4] -13.6% | [5] -7.4% | [6] -2.5%

COC(=O)c1c2c(cc3c1CC1(Cc4cc5c(cc4C1)CCCC5)C3)CCCC2
inactive: [1] -6.3% | [2] -16.4% | [3] -21.9% | [4] 12.3% | [5] -5.8% | [6] 7.35%

CC(=O)Oc1ccc(NCNc2ccc(OC(C)=O)cc2)cc1
inactive: [1] -11.8% | [2] 0.95% | [3] -3.2% | [4] -26.6% | [5] -2.25% | [6] -3.35%

COC(=O)C1C(O)C(C)C(O)OC1C(C)C(O)C(C)/C=C\C=C(/C)C(=O)Nc1c(C)c(OC(C)=O)c2c(c1O)C(=O)C(C)=C1OCOC(/C(C)=C/C(C)=O)=C12 (stereo unspecified)
inactive: [1] 14.6% | [2] 8.3% | [3] 9.8% | [4] 13.4% | [5] 14% | [6] 17.6%

COC(=O)C1CC2(C(=O)OC)CC(C(=O)OC)(CC(C(=O)OC)C2=O)C1=O (stereo unspecified)
inactive: [1] 9.55% | [2] -0.15% | [3] 14.1% | [4] 11.9% | [5] 18.5% | [6] 3.55%

CN(C)c1cc(-c2ccccc2)oc(=O)c1Cl
inactive: [1] 11.6% | [2] -19.8% | [3] -24.2% | [4] -22.2% | [5] -16.2% | [6] -9.15%

O=c1cc[nH]c2cc(C(F)(F)F)ccc12
inactive: [1] -26.4% | [2] -39% | [3] -16.7% | [4] 10.1% | [5] -25.9% | [6] -34%

COC(=O)c1ccccc1NC(=O)/C(=N\NC(C)(C)C)C(C#N)c1nc(-c2ccc([N+](=O)[O-])cc2)cs1 (stereo unspecified)
inactive: [1] -4.35% | [2] 14% | [3] -0.6% | [4] 18.6% | [5] 26.1% | [6] -8.3%

Cc1ccc(S(=O)(=O)Nc2ccc3ncsc3c2[N+](=O)[O-])cc1
active: [1] 97.2% | [2] 98.7% | [3] 98.3% | [4] 98.2% | [5] 98% | [6] 98%

CCOc1nc(C(=O)O)cc2ccsc12
inactive: [1] 1.15% | [2] -6.2% | [3] 5.5% | [4] -48.1% | [5] -43.4% | [6] 0%

OC/C=C(\I)CCCOCOCc1ccccc1
inactive: [1] -14.4% | [2] -4.35% | [3] -7.35% | [4] -18.4% | [5] -10.5% | [6] -36.2%

O=S(=O)([O-])c1ccc2c[n+]3ccccc3cc2c1
inactive: [1] -16.1% | [2] 5% | [3] -0.95% | [4] -44.6% | [5] 6.1% | [6] -10.3%

CCOC(=O)CC[C@@H](NC(=O)c1ccc(NCc2ccc3nc(OC)c(OC)nc3c2)cc1)C(=O)OCC
inactive: [1] 2.7% | [2] -10.2% | [3] -4.15% | [4] -9.55% | [5] 15.8% | [6] -13.4%

CCOC(=O)C(Cc1ccc(OC)c(C)c1)(NC(C)=O)C(=O)OCC
inactive: [1] -0.3% | [2] 5.1% | [3] -3.45% | [4] -14.2% | [5] 3.85% | [6] 6.4%

CCC1(C)OCC(C)(C)C(C(C)C)O1 (stereo unspecified)
inactive: [1] -13.7% | [2] 3% | [3] -17.4% | [4] -62.5% | [5] -39.6% | [6] -14.6%

Nc1nc(N)nc(-c2cc(Br)c(N)c(Br)c2)n1
inactive: [1] -2.55% | [2] -7.45% | [3] 0.95% | [4] 34.6% | [5] 3.3% | [6] -8.25%

Cc1cc(N(CCC#N)CCC#N)ccc1/C=C(\NC(=O)/C=C/c1ccccc1)C(=O)Nc1ccc(Cl)cc1
inactive: [1] -7.1% | [2] -15.1% | [3] 2.2% | [4] 1.7% | [5] 3.9% | [6] -1.65%

CCCC(C)(C)CO
inactive: [1] 1.75% | [2] 1.35% | [3] -1.85% | [4] 5.6% | [5] 9.3% | [6] 5.75%

CC1C=CC(C)S(=O)N1C(=O)Cc1ccccc1 (stereo unspecified)
inactive: [1] -2.6% | [2] -14.6% | [3] -9.35% | [4] -16.9% | [5] -25.5% | [6] -19.6%

COc1nc(N)c(NC(C)=O)c(=O)n1C
inactive: [1] 3.9% | [2] -19.2% | [3] -21.4% | [4] -4.3% | [5] -22.6% | [6] 9%

CC(O)C1(O)C(O)CC(OC2c3cc4c(c(O)c3[C@@H]3C[C@@]2(C)OC32C=c3cc[nH]c3=N2)C(=O)c2cccc(O)c2C4=O)OC1C (stereo partly specified)
inactive: [1] 63.5% | [2] 41.1% | [3] 60% | [4] 50.4% | [5] 52% | [6] 67.6%

CC(=O)N(C)N=Nc1ccc(Cl)cc1
inactive: [1] 10.4% | [2] 11.7% | [3] 2.05% | [4] -17.6% | [5] 3.8% | [6] 15.9%

ClC1C2c3ccccc3C1C1C2C2(c3ccccc3)OC1(c1ccccc1)c1ccccc12 (stereo unspecified)
inactive: [1] 12.7% | [2] 1.65% | [3] -3.2% | [4] -60.1% | [5] -2% | [6] 0.2%

NC(N)=N/N=C(\c1nc2ccc([N+](=O)[O-])cc2[nH]c1=O)C(O)c1ccc([N+](=O)[O-])cc1 (stereo unspecified)
inactive: [1] -16% | [2] -24.9% | [3] -16.6% | [4] -24.1% | [5] -6.7% | [6] 1.85%

[C-]#[N+]C(=C\c1ccc(O)cc1)/C(=C/c1ccc(O)cc1)[N+]#[C-]
active: [1] 97.8% | [2] 98% | [3] 97.8% | [4] 96% | [5] 98.1% | [6] 98.2%

CC(O)(COS(=O)(=O)c1ccccc1)c1ccccc1 (stereo unspecified)
inactive: [1] -8.1% | [2] 0.7% | [3] -8.7% | [4] -14% | [5] 26.7% | [6] -8.4%

O=C(Cl)N(C1CCCCC1)C1CCCCC1
inactive: [1] -19% | [2] -8.8% | [3] -1.5% | [4] -10.9% | [5] 2.35% | [6] -12.9%

CCCC(=O)Oc1ccc(C)cc1C(C)(C)C
inactive: [1] 6.65% | [2] -22.2% | [3] -4.95% | [4] 9.5% | [5] -10.2% | [6] 4.25%

CCOC(=O)c1[nH]n(-c2ccccc2)c(=O)c1/C=N/C(=S)Nc1ccccc1
inactive: [1] -22.3% | [2] -10.6% | [3] -16.6% | [4] -11.8% | [5] -21.3% | [6] -7.85%

O=c1[nH]c2ccccc2c(O)c1/C=N/C(=S)NCc1ccccc1
inactive: [1] -23.1% | [2] -23.8% | [3] 3.95% | [4] 0.2% | [5] 0.7% | [6] -37.2%

CC1=CC(=O)CC(C)(C)C1(O)/C=C/C(C)=C/C(=O)O (stereo unspecified)
inactive: [1] -11.6% | [2] -28.5% | [3] -56% | [4] -37% | [5] -41.7% | [6] 5.1%

O=[N+]([O-])c1cccc(C2CC(c3ccccc3)=NN2c2ccccc2)c1 (stereo unspecified)
inactive: [1] 2.9% | [2] -2.05% | [3] 0.25% | [4] -9.4% | [5] 10.4% | [6] -7.3%

O=C1c2ccccc2C2(O)Nc3cc(O)ccc3C12O (stereo unspecified)
inactive: [1] -24.6% | [2] -23.1% | [3] -15.1% | [4] -14.1% | [5] -11.8% | [6] -19.6%

Nc1ccc(S(=O)(=O)n2cccc2)cc1
inactive: [1] -8.9% | [2] 1.2% | [3] -19.9% | [4] -6.4% | [5] -9.25% | [6] -10.5%

CCCCNC(=O)Nc1cccc(C)c1C
inactive: [1] -4.2% | [2] -7.9% | [3] 0.75% | [4] -25.8% | [5] 0.55% | [6] 6.35%

CCC(CC)CCC(=O)CC(C)C
inactive: [1] 23.9% | [2] -3.5% | [3] -15.6% | [4] 5.5% | [5] -19% | [6] 7.1%

Source: PubChem BioAssay (NCI)
